proKLK7 act = proKLK7 zymogen activators, primary screen, biochemical, fluorescence intensity | 0.9% of 370,000 active | purified proKLK7, EDANS-DABCYL substrate fluorescence; 100% is mature enzyme control, 0% vehicle | AID 652039, 2013 | Kallikrein-7 (Homo sapiens), P49862 | activation, % at 7 µM;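 active means activation above the mean of all tested compounds plus 3 SD, computed per campaign excluding outliers beyond control limits, cut at about 13% in these data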
ADAM10 inh = human ADAM10 inhibitors, primary screen, biochemical, QFRET, HTS. 0.62% of 370,000 active. recombinant ADAM10, EDANS/DABCYL FRET peptide cleavage, 3 h. Disintegrin and metalloproteinase domain-containing protein 10 (Homo sapiens), O14672. AID 720582, 2013. inhibition, % at 7 µM;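 active means inhibition above a per-campaign cutoff equal to the mean of compounds falling between control-based bounds plus 3 SD, cut at about 20% in these data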;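 further: 0% = DMSO wells while the 100% control is not disclosed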
PLC-gamma1 inh = PLC-gamma1 enzyme inhibitors, primary screen, biochemical, fluorescence, purified enzyme | fluorogenic substrate | 1-phosphatidylinositol 4,5-bisphosphate phosphodiesterase gamma-1 (Homo sapiens), P19174 | 0.84% of 370,000 active | inhibition, % at 12.2 µM | AID 720700, 2013; in the data active means inhibition above about 9.5%
ADAM17 inh = ADAM17 inhibitors, primary screen, biochemical, QFRET. Disintegrin and metalloproteinase domain-containing protein 17 (Homo sapiens), P78536. recombinant ADAM17, EDANS/DABCYL FRET peptide cleavage. inhibition, % at 6.95 µM. 0.83% of 370,000 active. AID 720648, 2013;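 active means inhibition above the mean of compounds lying between control limits plus 3 SD, set per campaign, cut at about 8.5% in these data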;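 further: 0% = DMSO-only wells as the low control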
HGIII-sPLA2 inh = human group III sPLA2 inhibitors, primary screen, biochemical, QFRET, BODIPY PC-A2 liposome substrate; QFRET BODIPY PC-A2 liposome hydrolysis, fluorescence; 0.56% of 370,000 active; Group 3 secretory phospholipase A2 (Homo sapiens), Q9NZ20; inhibition, % at 12.2 µM; AID 743126, 2013;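 active means inhibition above mean plus 3 SD of compounds lying within the high and low control bounds, cut at about 19% in these data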;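 further: 0% = median of test compound wells and 100% = no enzyme DMSO wells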
PLC-beta3 inh = human PLC-beta3 inhibitors, primary screen, biochemical, fluorescence | 1-phosphatidylinositol 4,5-bisphosphate phosphodiesterase beta-3 (Homo sapiens), Q01970 | Purified PLC-beta3, fluorogenic substrate | inhibition, % at 12.2 µM | 0.18% of 370,000 active | AID 720704, 2013; in the data active means inhibition above about 11%;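 further: 0% = median of compound wells on plate and 100% = full blocker control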
ADAM10 confirm = human ADAM10 inhibitors, confirmation, biochemical, QFRET, triplicate. shares compounds with ADAM10 inh. inhibition, % at 6.95 µM. ADAM10 QFRET peptide cleavage, EDANS fluorescence. 1% of 2,100 active;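 active means inhibition above about 20% chosen separately for each screening run, limit read from the data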;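 further: 0% = DMSO wells and 100% = marimastat wells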
ADAM17 counter = ADAM17 inhibitors, counter-screen for ADAM10 exosite inhibitor project, biochemical, QFRET, high throughput; shares compounds with ADAM10 inh; ADAM17 QFRET peptide cleavage, EDANS fluorescence; inhibition, % at 6.95 µM; 0.5% of 2,100 active;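 active means mean triplicate inhibition above the solvent-only control wells' mean plus 3 SD, cut at about 12% in these data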;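 further: 0% = DMSO wells and 100% = marimastat wells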
ADAM10 ctr = ADAM10 inhibitors, counter-screen for ADAM17 exosite inhibitor project, biochemical, FRET, human ADAM10; shares compounds with ADAM17 inh; recombinant ADAM10, EDANS/DABCYL FRET peptide cleavage, 3 h; inhibition, % at 6.95 µM; 47% of 2,900 active;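 active means mean inhibition over the triplicate runs exceeds the activity threshold set in the earlier primary screen, cut at about 20% in these data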;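 further: 0% = DMSO wells and 100% = marimastat wells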
ADAM17 confirm = ADAM17 inhibitors, hit retest, confirmation, biochemical, QFRET peptide cleavage; shares compounds with ADAM17 inh; recombinant ADAM17, EDANS/DABCYL QFRET peptide cleavage; inhibition, % at 6.95 µM; 65% of 2,900 active; AID 743257, 2014;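 active means mean inhibition across replicates above the hit cutoff set in the primary screen, cut at about 8.5% in these data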;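 further: 0% = DMSO wells and 100% = marimastat wells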
An asterisk follows results filed as active; x = no result shown. Only some compounds are listed: those with a hit (about 3.4% of all), similar ones and a draw of the others.

SMILES	proKLK7 act	ADAM10 inh	PLC-gamma1 inh	ADAM17 inh	HGIII-sPLA2 inh	PLC-beta3 inh	ADAM10 confirm	ADAM17 counter	ADAM10 ctr	ADAM17 confirm
CN(Cc1ccccc1)C(=O)c1ccc(NC(=O)Cc2ccc(NC(=O)C3CCN(C(=O)C4CC4)CC3)cc2)cc1	0	-4	5	1	-7	4	x	x	x	x
Cc1ccccc1S(=O)(=O)N(C)C[C@@H]1OCc2ccccc2-c2c(n(C)c3ccccc23)C(=O)N([C@H](C)CO)C[C@@H]1C	1	27*	3	9.7*	-26	3	6	3	32*	16*
CCC[C@H]1[C@@H](NC(=O)c2cccc(C(F)(F)F)c2)CC[C@@]23CCCN2C(=O)CCC[C@@H]13	x	-7	-2	-6	2	-2	x	x	x	x
C/C(=N\N=C(/N)SC1CC(=O)N(c2ccccc2)C1=O)c1cccs1 (configuration not stated)	0	22*	3	8.6*	-52	9	2	0	15	12*
O=C(Nc1nc(-c2ccccc2)cs1)C1CCCN(S(=O)(=O)c2cccc([N+](=O)[O-])c2)C1 (configuration not stated)	0	-2	-3	-2	0	-1	x	x	x	x
O=C(OCc1cnc(Cl)s1)c1ccccc1Cl	0	2	-1	-1	-7	-3	x	x	x	x
COC(=O)c1ccc(Cn2ccc3ccc(-c4ccc5ccn(C(=O)c6ccccc6C)c5c4)cc32)cc1	-8	-29	-55	-7	1	-72	x	x	x	x
C#CCNC(=O)C[C@H]1C[C@@]2(C(=O)OC)C(=C[C@H](C3CCCC3)O[C@@H]2C)N(CCC2=CCCCC2)C1=O	0	4	1	-1	-5	0	x	x	x	x
O=C(CN(Cc1cccs1)S(=O)(=O)c1ccc(S(=O)(=O)NC2CCCCC2)cc1)Nc1ccccc1	1	36*	8	17*	-19	5	11	3	50*	25*
Cc1cc(C(=O)NCc2cccs2)ccc1[N+](=O)[O-]	0	6	1	-2	2	1	x	x	x	x
Cc1ccc(-c2cc(-c3ccc(F)cc3)n[nH]2)c(O)c1	0	16	1	7	-40	-2	x	x	x	x
COc1ccc(CCN2C(=O)c3[nH]nc(-c4ccccc4O)c3C2c2cccc(O)c2)cc1OC (configuration not stated)	0	30*	5	9.1*	-33	2	0	0	33*	14*
O=C(COCC(=O)Nc1cccc(C(F)(F)F)c1)Nc1cccc(C(F)(F)F)c1	0	35*	0	15*	-7	4	0	0	42*	17*
COc1ccccc1N(Cc1ccccc1)S(=O)(=O)c1cccc(C(=O)Nc2cccc(C)n2)c1	-1	23*	-2	10*	-10	-2	10	3	10	9.6*
O=C(Nc1ccc2c(c1)OCCO2)C(c1ccnc2ccccc12)N1CCC(Cc2ccccc2)CC1 (configuration not stated)	-1	37*	-2	19*	-2	-9	14	4	13	10*
COc1cc(C2CC(=O)Oc3cc(O)ccc32)cc(OC)c1OC (configuration not stated)	0	1	0	-2	2	-4	x	x	x	x
CC(C)(C)CNC(=O)C1(C)CCN1C(=O)c1ccccc1CCc1ccccc1 (configuration not stated)	0	-6	2	2	7	3	x	x	x	x
C/C(=N\N=C(/N)SC1CC(=O)N(c2ccc(Br)cc2)C1=O)c1cccs1 (configuration not stated)	0	24*	5	12*	-53	4	5	2	20	20*
C[C@@H]1CN([C@H](C)CO)C(=O)c2c(c3ccccc3n2C)-c2ccccc2CO[C@@H]1CN(C)C(=O)Nc1ccc2c(c1)OCO2	0	22*	3	14*	-30	0	4	1	20*	9.5*
CN(C)c1nc(Nc2ccccc2)nc(Oc2ccc(=O)[nH]n2)n1	0	1	4	-3	5	3	x	x	x	x
Cc1cc(C(=O)OCCCN(C)C2CN(Cc3cn(Cc4ccccc4C(F)(F)F)nn3)S(=O)(=O)C2)no1 (configuration not stated)	-1	-1	2	-3	6	2	x	x	x	x
O=C(O)CNCC1COc2ccccc2O1 (configuration not stated)	0	3	-1	-1	4	6	x	x	x	x
COc1ccc(-c2noc(C3CCCN(C(=O)Nc4ccccc4)C3)n2)cc1 (configuration not stated)	0	1	0	2	-8	-3	x	x	x	x
COC(=O)c1cc(NC(=O)CN(c2cccc(OC)c2)S(=O)(=O)c2ccccc2)ccc1Cl	0	24*	3	12*	-46	1	6	4	34*	17*
COc1cccc(NC(=O)c2cccc(S(=O)(=O)N3CCN(Cc4ccccc4)CC3)c2)c1	-1	19	-2	8	-32	-5	x	x	x	x
c1ccc(-c2nnc3n2N=C(c2ccc4ccccc4c2)CS3)cc1	0	-3	0	-2	2	4	x	x	x	x
COc1ccc(OC)c(NC(=O)C2C3C=CC(C3)C2C(=O)NCc2ccccn2)c1 (configuration not stated)	0	30*	4	9.6*	4	-10	-1	-1	3	8
COc1cccc(OCc2nnc(SCC(=O)N3c4ccccc4Sc4ccc(Cl)cc43)o2)c1	0	9	8	7	-1	5	x	x	x	x
CNC(=S)N/N=C/c1ccc(-c2ccc(Cl)c([N+](=O)[O-])c2)o1	0	-3	3	-1	6	-2	x	x	x	x
